Measured values from a collection of fitness landscapes (doi:10.1016/j.celrep.2020.107928).
Whole data set: some 81,000 sequences, median “one-hybrid fitness for binding NBS DNA” near -0.1, cut for the highest 2% near 0.36. This is one part of a sample in which the highest values are shown more often than they occur.

B1: Caulobacter ParB omega fusion; a variant is named by its letters at X, in order, B8GW30 (parent)
chain: MESVVVGEPGMSEGRRGLGRGLSALLGEVDAAPAQAPGEQLGGSREAPIEILQRNPDQPRRTFREEDLEDLSNSIREKGVLQPILVRPSPDTAGEYQIVAGERAWRAAQRAGLKTVPIMVRELDDLAVLEIGIIENVQRADLNVLEEALSYKVLMEKFERTQENIAQTIGKSXSHVANXMRLLXLPDEVQSYLVSGELTAXHARAIAAAADPVALAKQIIEGGLSVRETEALARKAPNLSAGKSKGGRPPRVKDTDTQALESDLSSVLGLDVSIDHRGSTGTLTITYATLEQLDDLCNRLTRGI

Variants of: B1
Test: one-hybrid fitness for binding NBS DNA (the Noc-binding site; scaled: cognate 1, non-cognate 0); higher = stronger binding
Conditions: with NBS DNA site
Outline: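 Pre- and post-selection plasmids were Illumina-sequenced, three replicate libraries were pooled, and any variant with under 10 reads was removed. The libraries were Caulobacter ParB with four specificity codons randomised, selected in E. coli USO through a HIS3 reporter whose site is 19 bp from the promoter. Cells grew 48 hours at 37°C on M9 without histidine, with 0.1 mM IPTG and 5 mM 3-AT. Fitness is the log change in variant-to-wild-type read ratio, rescaled against cognate and non-cognate.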

| Variant | one-hybrid fitness for binding NBS DNA |
| --- | --- |
| SKCT | ≤ 0.2 |
| HAHK | ≤ 0.2 |
| QAQC | ≤ 0.2 |
| VFIG | ≤ 0.2 |
| QRSC | 0.366 |
| QSSH | ≤ 0.2 |
| QRSH | 0.522 |
| QCSC | ≤ 0.2 |
| QCSM | ≤ 0.2 |
| QCSN | ≤ 0.2 |
| QRSN | 0.366 |
| QSSC | ≤ 0.2 |
| QCSH | 0.272 |
| QRSM | 0.374 |
| QPSN | ≤ 0.2 |
| QPSM | ≤ 0.2 |
| YCVT | ≤ 0.2 |
| ANMM | ≤ 0.2 |
| GNYC | ≤ 0.2 |
| KFHF | ≤ 0.2 |
| LSDV | ≤ 0.2 |
| QMHF | ≤ 0.2 |
| GKLV | ≤ 0.2 |
| PMVT | ≤ 0.2 |
| VREL | ≤ 0.2 |
| QRSP | ≤ 0.2 |

| Variant | one-hybrid fitness for binding NBS DNA |
| --- | --- |
| QPSQ | ≤ 0.2 |
| QRSS | 0.659 |
| QRSQ | 0.434 |
| QCSQ | 0.271 |
| QRSD | 0.208 |
| MSPC | ≤ 0.2 |
| KWCV | ≤ 0.2 |
| LAAG | ≤ 0.2 |
| HYQF | ≤ 0.2 |
| QDFR | ≤ 0.2 |
| QPFR | ≤ 0.2 |
| QSFR | 0.37 |
| QCFR | 0.517 |
| QSFN | ≤ 0.2 |
| QSFH | ≤ 0.2 |
| FCHW | ≤ 0.2 |
| TICV | ≤ 0.2 |
| LGEA | ≤ 0.2 |
| FLQL | ≤ 0.2 |
| LSCN | ≤ 0.2 |
| HMKT | ≤ 0.2 |
| TSIM | ≤ 0.2 |
| LVHF | ≤ 0.2 |
| QMDC | ≤ 0.2 |
| QCYC | 0.204 |
| QTDC | ≤ 0.2 |

| Variant | one-hybrid fitness for binding NBS DNA |
| --- | --- |
| QTRC | 0.548 |
| QKYC | ≤ 0.2 |
| QTYC | ≤ 0.2 |
| QKRC | 0.425 |
| QKDC | ≤ 0.2 |
| QPRC | ≤ 0.2 |
| QCRC | 0.512 |
| QMYC | ≤ 0.2 |
| QMRC | 0.406 |
| PNKD | ≤ 0.2 |
| RLIW | ≤ 0.2 |
| CRYF | ≤ 0.2 |
| IAWR | ≤ 0.2 |
| GMPT | ≤ 0.2 |
| VMEC | ≤ 0.2 |
| LQWD | ≤ 0.2 |
| PYKF | ≤ 0.2 |
| ENTG | ≤ 0.2 |
| QSDC | ≤ 0.2 |
| QRRC | 0.489 |
| QRYC | 0.296 |
| QSRC | 0.374 |
| QREC | 0.22 |
| QSYC | ≤ 0.2 |
| IMYD | ≤ 0.2 |
| YWMG | ≤ 0.2 |

| Variant | one-hybrid fitness for binding NBS DNA |
| --- | --- |
| QCFT | 0.424 |
| QPFT | ≤ 0.2 |
| NRAT | ≤ 0.2 |
| DRAT | ≤ 0.2 |
| QRFT | 0.723 |
| QRAT | 0.797 |
| QSFT | 0.315 |
| RWNW | ≤ 0.2 |
| MQNW | ≤ 0.2 |
| DCWS | ≤ 0.2 |
| TDLC | ≤ 0.2 |
| NLFC | ≤ 0.2 |
| PGYI | ≤ 0.2 |
| MRFG | ≤ 0.2 |
| SRKF | ≤ 0.2 |
| PKCF | ≤ 0.2 |
| VYYR | ≤ 0.2 |
| QTVG | ≤ 0.2 |
| QTIG | ≤ 0.2 |
| QSKG | 0.302 |
| QTKG | 0.503 |
| QIKG | ≤ 0.2 |
| QRVG | 0.232 |
| QRKG | 0.485 |
| QCKG | 0.377 |
| QPKG | ≤ 0.2 |

| Variant | one-hybrid fitness for binding NBS DNA |
| --- | --- |
| KESF | ≤ 0.2 |
| IFWR | ≤ 0.2 |
| KAHR | ≤ 0.2 |
| AQIS | ≤ 0.2 |
| RGNV | ≤ 0.2 |
| HSPH | ≤ 0.2 |
| WDHG | ≤ 0.2 |
| KMKY | ≤ 0.2 |
| QYKQ | 0.394 |
| QYSQ | ≤ 0.2 |
| QYCQ | ≤ 0.2 |
| QYVQ | 0.313 |
| QYRQ | 0.435 |
| QYNQ | ≤ 0.2 |
| RSEI | ≤ 0.2 |
| SPTR | ≤ 0.2 |
| RTVH | ≤ 0.2 |
| RTKH | 0.651 |
| RTVS | 0.39 |
| RTYY | ≤ 0.2 |
| RTVN | ≤ 0.2 |
| RTKD | ≤ 0.2 |
| RPKY | ≤ 0.2 |
| RTKY | 0.418 |
| RTDY | ≤ 0.2 |
| RTVY | ≤ 0.2 |

| Variant | one-hybrid fitness for binding NBS DNA |
| --- | --- |
| RTVP | ≤ 0.2 |
| RTRY | 0.38 |
| QFSY | ≤ 0.2 |
| LCCW | ≤ 0.2 |
| SFAL | ≤ 0.2 |
| PWTQ | ≤ 0.2 |
| SYNN | ≤ 0.2 |
| PQEL | ≤ 0.2 |
| MDPA | ≤ 0.2 |
| QCMN | ≤ 0.2 |
| FPNL | ≤ 0.2 |
| PFHL | ≤ 0.2 |
| LLMP | ≤ 0.2 |
| FGTY | ≤ 0.2 |
| RTKS | 0.622 |
| RTKP | ≤ 0.2 |
| RTKN | 0.3 |
| ANHS | ≤ 0.2 |
| KTKT | 0.396 |
| KTFT | ≤ 0.2 |
| KTDT | ≤ 0.2 |
| KTVT | ≤ 0.2 |
| KTYT | ≤ 0.2 |
| KTRT | 0.44 |
| HMYT | ≤ 0.2 |
